The list is not random: actives were taken first. Their share in the collection is about 4.8%.
SKKanGAS inh – blocks kanamycin growth of S. pyogenes SKKanGAS strain; BacTiter-Glo, 6 h; 1.3% of 300,000 active; AID 1662; inhibition, % at 7.5 µM;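 active = mean replicate score, as percent of positive control median, at least 50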;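 also: strain carries kanamycin resistance gene driven by streptokinase promoter and grows in 40 µg/ml kanamycin; loss of luminescence reflects streptokinase promoter inhibition or plain growth inhibition; 0% = median of DMSO wells and 100% = positive control at its reference dose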
tim23-1 inh – tim23-1 yeast growth inhibition; 1.3% of 330,000 active; AID 463212; S. cerevisiae tim23-1 growth, BacTiter-Glo luminescence, 24 h; inhibition, % at 20 µM;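 active = growth inhibition of the mutant yeast at or above 50%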;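 also: temperature-sensitive mutant grown at 25 °C; plate controls were DMSO-treated mutant yeast for no effect and medium wells lacking yeast for full effect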
NALP1 inh – inhibitors of NALP1 inflammasome in yeast. S. cerevisiae NALP1/ASC/caspase-1 growth, X-gal OD620, 72 h. inhibition, % at 10 µM. 0.61% of 280,000 active; in the data active = inhibition mostly above about 24%, no sharp cut-off; inactive = mostly below about 32%
PfHsp90 yeast 2 – growth inhibition of yeast expressing Plasmodium Hsp90; S. cerevisiae expressing PfHsp90, BacTiter-Glo ATP, 48 h; yeast lacking PDR1 and PDR3 efflux regulators; inhibition, % at 9.4 µM; 0.32% of 310,000 active;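 active = every replicate shows inhibition above about 80%, whatever the replicate mean, limit read from the data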;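 also: 0% = DMSO neutral controls and 100% = 20 µM radicicol positive controls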
tim10-1 inh – inhibits growth of tim10-1 mutant yeast | S. cerevisiae tim10-1 ts strain growth, BacTiter-Glo, 24 h | inhibition, % at 20 µM | 2.2% of 330,000 active | AID 463190;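 active = inhibition of at least 40%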;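 also: mutant grown at 25 °C; 0% = DMSO wells with yeast and 100% = wells holding no yeast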
TIM10 inh – inhibits growth of TIM10 yeast strain; S. cerevisiae TIM10 strain growth, BacTiter-Glo luminescence, 24 h; inhibition, % at 10 µM; 1.4% of 330,000 active; AID 463195;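 active = inhibition of 40% or more at the single tested concentration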;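 also: wild-type TIM10 isogenic control strain grown at permissive 25 °C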
tim10 confirm – TIM10 yeast growth inhibition, confirmed | shares compounds with TIM10 inh | S. cerevisiae tim10 strain growth, BacTiter-Glo luminescence, 24 h | inhibition, % at 10 µM | 63% of 4,600 active | AID 463215;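 active = inhibition of yeast growth at or above a set limit in either of two replicates at 10 µM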;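 also: this counterscreen used the strain with wild-type TIM10; 0% = yeast with DMSO and 100% = medium wells lacking yeast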
An asterisk follows results filed as active; ? = inconclusive; nt = no result shown.

SMILES	SKKanGAS inh	tim23-1 inh	NALP1 inh	PfHsp90 yeast 2	tim10-1 inh	TIM10 inh	tim10 confirm
COc1ccc2oc(=O)c(C(=O)Nc3ccccc3-c3ccccc3)cc2c1	nt	nt	5	1	nt	nt	nt
O=C(NNC(=S)NC(=O)c1cccs1)c1ccc(O)cc1	nt	2	0	-18	-29	4	nt
Cc1nc(NC(=O)CSC2=NCCS2)sc1C(=O)N(C)C	-9	6	22	5	6	10	nt
COc1cccc(-c2ccc3ncnc(NCc4cccnc4)c3c2)c1	nt	31	nt	34	12	6	nt
COc1ccc(-c2nc3ccccc3s2)cc1O	0	0	-3	14	26	47*	-24
COC(=O)C1=C(N)Oc2cc(N(C)C)ccc2C1c1ccccc1OC (stereo unspecified)	-18	21	26	-6	29	42*	-1
Cc1ccc(/C=N/Nc2ccc(C(=O)O)cc2)o1	7	18	7	-19	6	1	nt
COc1ccc(-c2nnc(CSc3nc4ccccc4c(=O)n3CC3CCCO3)o2)cc1OC (stereo unspecified)	-5	25	nt	34	2	10	nt
O=C(NC(=S)NC12CC3CC(CC(C3)C1)C2)c1ccc(F)cc1	nt	47	nt	nt	20	44*	48*
COC(=O)c1ccc(NC(=S)NC2CCc3ccccc32)cc1 (stereo unspecified)	14	11	12	13	34	47*	31*
CCOC(=O)C1=C(N)Oc2ccc3ccccc3c2C1c1cccnc1 (stereo unspecified)	7	11	-5	-4	27	46*	-6
COc1ccc(OC)c2sc(NNC(=O)C3COc4ccccc4O3)nc12 (stereo unspecified)	nt	25	-17	-40	8	19	nt
Oc1ccc(COCc2ccccc2)c2cccnc12	?	14	10	-33	1	4	nt
Cc1ccc(/C=N/Nc2nc(C)cc(C)n2)cc1	-11	-18	-9	-10	-12	74*	9
C/C(=N\NC(=S)Nc1cccc(C)c1)c1cccc(N)c1	11	37	11	-28	37	24	nt
CCn1c(C)cc(/C=C2/SC(=S)NC2=O)c1C	11	47	16	1	35	44*	-7
COc1cc(NC(=S)N2CCC(C(N)=O)CC2)cc(OC)c1	-2	8	37	9	4	-1	nt
COc1ccc(OCC(O)Cn2cnc(-c3ccc(Br)cc3)c2)cc1 (stereo unspecified)	-1	7	1	22	7	52*	-23
O=C(O)c1cccc(NC(=O)c2ccc(Cl)c(S(=O)(=O)N3CCCCCC3)c2)c1	-1	-1	0	-1	2	2	nt
O=C(c1ccc(Cl)c(S(=O)(=O)N2CCCCCC2)c1)N1CCN(c2ccccc2O)CC1	8	5	5	9	19	15	nt
COc1ccccc1-c1cc(C(F)(F)F)nc(S(=O)(=O)CCCC(=O)NC(C)C)n1	7	32	22	-18	38	42*	-20
Cc1c(Cl)cccc1NC(=S)NCCC(C)C	5	23	22	8	29	49*	34*
Cc1ccc(Cl)c(OC(=O)c2ccc(N3CCOCC3)c([N+](=O)[O-])c2)c1	10	26	33	-24	31	25	nt
COc1ccc2nc(N/C(N)=N/C(=S)Nc3cccc(C)c3)nc(C)c2c1	42	28	-1	-15	30	25	nt
COc1ccc(CCNc2oc(COc3ccc(F)cc3)nc2C#N)cc1	nt	35	-3	-15	26	43*	36*
Cc1ccc(C)c(NC(=O)c2ccccc2C(=O)c2ccccc2)c1	8	34	0	nt	23	41*	29
COc1ccccc1N1CCN(C(=O)c2cc(-c3ccc4c(c3)OCO4)on2)CC1	-3	19	6	3	12	3	nt

From PubChem
